Screening results: PubChem BioAssay, Paczesny and Yang Labs, IUPUI and University of Michigan
The sample as a whole holds a higher share of hits than the screen did.
ST2 IL33 inh: blocks human ST2 binding to IL-33; AlphaLISA ST2-Fc/biotin-IL-33 interaction, 1 h; inhibition, % for hits at 17 µM; hit rate 2.3% among 78,000; AID 1259354; in the data active = inhibition above about 30%
An asterisk follows results filed as active; i = inactive; ! = a repeat was not active.

SMILES | ST2 IL33 inh
CC(=O)Nc1cc(C(=O)NC2CCCC(C)C2C)ccc1S(=O)(=O)c1ccc(Cl)cc1 (configuration not stated) | i
CCCn1cnc2sc(C(=O)Oc3ccc(C(=O)OC)cc3)c(C)c2c1=O | i
O=C(CSc1nnnn1-c1cccc(Cl)c1)Nc1ccc(Cl)cc1 | i
CN(Cc1ccccc1)Cc1cn([C@H]2CO[C@H]3[C@@H]2OC[C@@H]3NC(=S)NC2CCCCC2)nn1 | i
Oc1cccc(N=Cc2nc(-c3ccc(Br)cc3)oc2O)c1 | i
COC1=C(OC)C(=O)c2ccccc2C1=O | i
NC(=O)C(=O)Nc1cccc(Cl)c1Cl | i
COCCn1c(CNC(=O)c2cccnc2)nc2cccnc21 | i
Cc1ccc(CCNC(=O)CN2C(=O)/C(=C/c3ccccc3F)Sc3ccccc32)cc1 | i
CN(C)c1ccc(/C=C(\C#N)c2nc(-c3ccc(Br)cc3)cs2)cc1 | 53%*
COC(=O)C1CCCCN1S(=O)(=O)NCc1ccccc1 (configuration not stated) | i
O=C(C1CC1)N1CCc2cc(Br)cc(S(=O)(=O)NCCN3CCCC3)c21 | i
Clc1ccc(-c2ncnn2-c2ccc(Br)cc2)cc1 | 33%*!
CC(C)c1ccc(NC(=O)O[C@@H]2CO[C@H]3[C@@H]2OC[C@@H]3NC(=S)Nc2ccccc2)cc1 | i
O=C(N=c1scc(-c2ccccc2)n1-c1ccccc1)c1ccco1 | i
Cn1c(=O)n(C)c2cc([N+](=O)[O-])c(N3CCOCC3)cc21 | i
O=C(CS(=O)(=O)c1cn(Cc2ccc(Cl)cc2)c2ccccc12)N1CCc2ccccc21 | i
O=C(NCCc1ccccc1)C(Cl)Cl | i
CNc1ncccc1C(=O)NC1CC(=O)N(Cc2cccc(F)c2)C1 (configuration not stated) | i
COc1ccc(C2=NN(C(=O)CCC(=O)O)C(c3cc4ccc(C)cc4nc3Cl)C2)cc1 (configuration not stated) | i
CCOc1ccc(Nc2nc(C)c([N+](=O)[O-])c(Nc3ccccc3)n2)cc1 | i
CCOC(=O)c1cccnc1-c1cc(OC)ccc1F | i
O=C(CSc1nnc(Cc2cc(=O)[nH]c(=O)[nH]2)n1-c1ccccc1)Nc1ccccc1F | i
[N-]=C=C1C(=O)N(CCc2ccccc2)C(=O)[C@H]([n+]2ccccc2)[C@H]1c1ccc(Cl)cc1 | 34%*
O=C(CC[C@@H]1CNC(=O)[C@@H]2C[C@H](NC(=O)Nc3ccc(F)cc3F)CN12)NCc1ccc(F)cc1 | 71%*
SMILES | ST2 IL33 inh
COCc1[nH]nc2c1C(c1ccc(OC)c(OC)c1OC)C(C#N)=C(N)O2 (configuration not stated) | i
N#C/C(=C/c1ccc(Br)cc1)c1nc(-c2cccs2)cs1 | 40%*
CCOc1cc(-c2c(C#N)c(N)n3c(nc4ccccc43)c2C#N)ccc1OC | 37%*
COC(=O)c1ccc(Nc2nnc(C(C)(C)C)c(=O)[nH]2)cc1 | i
O=C(c1cccc(Cn2cccn2)c1)N1CCC(Nc2ncccn2)CC1 | i
CCCCC(CC)CNC(=O)c1ccc(Cn2c(=O)[nH]c3ccsc3c2=O)cc1 (configuration not stated) | i
CC(Oc1ccccc1)C(=O)N1CCN(c2ccc([N+](=O)[O-])cc2)CC1 (configuration not stated) | 48%*
CC(C)C(NC(=O)c1ccco1)C(=O)O (configuration not stated) | 32%*
CCCC(=O)N1CCN(c2cc(C)c(C(C)=O)cc2F)CC1 | i
COc1cc(-c2nc3sc4c(c3c(=O)[nH]2)CCCC4)ccc1O | i
O=C(CSc1cccc2cccnc12)N1CCc2ccccc21 | i
O=C(NC[C@H]1O[C@@H](CO)[C@@H](O)[C@H]1N1CCN(c2ccc(F)cc2)CC1)c1cccs1 | 74%*
CC(C)Oc1ccc(C(=O)Nc2cccc(-c3nc4ncccc4o3)c2)cc1 | i
O=[N+]([O-])c1ccc(N2CCOCC2)cc1NCc1ccco1 | i
COc1ccc2nc(C)cc(Nc3ccc(N(C)C)cc3)c2c1 | 52%*
Cc1ccc(Cc2c(C)nc3nc(SCC(=O)NC4CCCC4)nn3c2C)cc1 | i
O=C(c1ccccc1)N1CCN=C1SCc1ccccc1F | i
CCCCN(CC)Cc1c(C)[nH]c2ccc(Cl)cc2c1=O | i
COc1cc(-c2nc3cnccn3c2Nc2ccc3c(c2)OCCO3)ccc1O | i
O[C@@H]1CN(Cc2ccc3nonc3c2)CC[C@H]1c1ccc2c(c1)OCO2 | i
N#Cc1ccccc1Cn1cc(C=C2C(=O)NC(=O)NC2=O)c2ccccc21 | i
Cc1cccc(C)c1NC(=O)Nc1cccc(Cl)c1 | i
COc1ccc(N=Cc2c(O)c([N+](=O)[O-])cc3oc4c(c23)CCCC4)cc1 | i
Cc1ccc(NCN2C(=O)c3ccccc3C2=O)c(C)c1 | i
CN(Cc1cccc2cnccc12)c1ncnc2[nH]ccc12 | i
